Screening data (PubChem BioAssay)
In the library only some 11% were active in any assay of this set; here they are far more common.
Pf growth 48h: Primary qHTS for delayed death inhibitors of the malarial parasite plastid, 48 hour incubation; P. falciparum luciferase growth in erythrocytes, 48 h; Potency, µM (doses to about 28.7 µM), without a hit: top-dose activity change, negative = inhibition, most hits filed as inhibitors; 310,000 tested, 5.9% active
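Cell-based growth assay: transgenic P. falciparum expressing firefly luciferase, cultured in red cells within RPMI 1640 containing 0.5% w/v Albumax, 24 mM bicarbonate and gentamycin. A drop in luciferase activity indicates inhibition.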
Pf growth 96h: Primary qHTS for delayed death inhibitors of the malarial parasite plastid, 96 hour incubation; P. falciparum luciferase reporter growth, 96 h; Potency, µM (series often up to 28.7 µM), for inactives: at the highest dose activity change, negative = inhibition, usual class: inhibitors; 320,000 tested, 6.9% active; AID 504834, 2011
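Plates of compound plus infected erythrocytes (2% hematocrit, 0.05% parasitemia final) incubate 96 hours, 37 C, 5% CO2. Detection reagent added; reduced luminescence from the parasites' luciferase reporter flags inhibition.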
AMA1-RON2 inh: qHTS for Inhibitors of AMA1-RON; Towards Development of Antimalarial Drug Lead: Primary Screen; AlphaScreen AMA1-biotinylated RON2 peptide binding; Potency, µM (titrated, usually from 58.2 µM), for inactives: at the highest dose activity change, negative = inhibition, hits mostly inhibitors; 360,000 tested, 0.2% active;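 also: 0% = vehicle wells and -100% = peptide control; nearly all actives have a fitted effect of over 45% in size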
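AMA1 (3D7) with his tag at 25 nM final met compounds first, then biotinylated RON2 peptide at 25 nM; detection used donor plus acceptor beads, 10 µg/mL apiece, read by AlphaScreen after 30 min at room temperature.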
HCV inh: qHTS Assay for Inhibitors of Hepatitis C Virus (HCV) | Huh7.5.1 HCVcc-Cre infection, luciferase reporter, 44 h | Potency, µM (doses to about 41.8 µM), inactives show at the highest dose activity change, negative = inhibition, actives largely listed as inhibitors | 340,000 tested, 3.4% active | AID 651820, 2012
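Reporter virus HCVcc-Cre (~0.5 moi) infects cells exposed to compound; seeding density 1,000 cells/well with 4 h settling beforehand. Luminescence, 15 sec read, taken 44 h post-infection following a 15 min RT substrate incubation.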
* = called active by the depositor; u = inconclusive; x = no result shown; [ ] = another dose, or the depositor's remark. Calls follow the shape of the dose curve; as a rule, active = well fitted curve in the direction sought with a large enough effect; inconclusive = small, poorly fitted or top-dose-only effect, or another doubt; inactive = no such curve, though single readings can be large; an effect the other way counts as inactive or inconclusive. Unless noted, % is scaled to controls: 0 for no effect and ±100 for the full control effect; potency is read from the fitted curve at half-maximal effect.

SMILES	Pf growth 48h	Pf growth 96h	AMA1-RON2 inh	HCV inh
CC(C)Cc1cc(C(=O)N2CCN(C(c3ccccc3)c3ccccc3)CC2)no1	x	-0.5%	-0.7%	0.0%
Cc1ccc(C(=O)OCC(=O)N(C)C2CCS(=O)(=O)C2)cc1[N+](=O)[O-] (stereo not given)	16.6%	7.8%	-3.1%	9.3%
CCCCCCSc1ccc([C@@H]2[C@H]3C(=O)N(CC)C(=O)[C@H]3[C@]3(C(=O)OC)CCCCN23)cc1OC	x	x	-9.0%	-6.8%
CCOC(=O)/C(C#N)=C\c1c(OCC)n(CC)c2ccccc12	u	11.7µM*	-23.5%	u
CCOC(=O)c1nn(-c2ccc(OCC)cc2)c2nc(-c3ccco3)c(C#N)c(=O)n12	11.7µM*	u	-6.7%	4.0%
O=C(N/N=C/c1ccc(N2CCOCC2)s1)c1ccccc1Cl	-29.7%	u	62.7%	u
CCOc1ccc(/C=N/Nc2ccc(Cl)nn2)c(O)c1	1.31µM*	u	55.1%	-19.0%
CC(=O)Nc1ccc(-n2c(C)ccc2C)cc1	u	-7.5%	-4.6%	1.7%
CCN(CC)C(=O)C1CCCN(c2ccc([N+](=O)[O-])cc2/C=N/NC(=O)c2cccc([N+](=O)[O-])c2)C1 (stereo not given)	u	10.4µM*	44.5%	u
CC(C)(C)N1C(=O)c2ccc(C(=O)Nc3cc(C(=O)O)cc(C(=O)O)c3)cc2C1=O	0.0%	-2.8%	-2.6%	5.2%
O=C(CC1C(=O)NCCN1Cc1cccc(Oc2ccccc2)c1)NCCCn1cccn1 (stereo not given)	-19.1%	10.4µM*	-13.1%	-1.4%
O=C1CSC(c2ccccc2[N+](=O)[O-])N1c1ccccc1 (stereo not given)	21.1%	-23.5%	-2.3%	2.0%
O=C(O[C@@H]1OC2COC(=O)c3cc(O)c(O)c(O)c3-c3c(cc(O)c(O)c3O)C(=O)O[C@@H]([C@H]1O)[C@@H]2O)c1cc(O)c(O)c(O)c1	-10.9%	-102.1%	2.51µM*	u
Cc1cccc(C2c3[nH]c4ccccc4c3CCN2C(=O)c2noc3c2CCCC3)n1 (stereo not given)	u	13.1µM*	u	u
O=C(CNC(=O)c1ccccc1)OC(C(=O)Nc1cc(C(F)(F)F)ccc1Cl)c1ccccc1 (stereo not given)	x	13.1µM*	7.1%	u
CCOc1ccc(-c2c(C(=O)N/N=C/C3CC=CCC3)nnn2-c2nonc2N)cc1 (stereo not given)	12.2%	u	70.4%	11.4%
Cc1cccc(-c2noc(-c3csc([C@@H]4C[C@H](O)[C@@H](CO)O4)n3)n2)c1	x	x	-0.6%	x
Cc1nc2c(sc(=S)n2Cc2ccco2)c(=O)n1CC(=O)Nc1ccc(F)cc1	u	8.9%	-10.8%	u
CCOCCCNCc1ccc(Cl)cc1	18.6%	37.2%	-9.1%[2.32 µM]	-0.4%
CN(C)c1ccc(C=O)c(Oc2ccccc2)c1	x	x	-4.9%	x
CCOC(=O)CSc1nc2c(sc3ccc([N+](=O)[O-])cc32)c(=O)n1Cc1ccco1	6.57µM*	32.7%	8.7%	6.31µM*
O=c1cc(CSc2nnnn2-c2ccccc2)nc2sccn12	-4.8%	u	-0.8%	5.9%
CCN(CC)S(=O)(=O)c1ccc2oc(C(=O)NC(C)C)c(C)c2c1	u	53.2%	-8.9%	u
O=C(c1cc(-c2ccc(F)cc2)on1)N1CCCC1	90.2%	x	3.1%	12.5%
COc1cc2c(cc1NC(=O)CSc1nc3ccccc3[nH]1)oc1ccccc12	u	u	-1.5%	8.91µM*
SMILES	Pf growth 48h	Pf growth 96h	AMA1-RON2 inh	HCV inh
O=C(CSc1n[nH]c(-c2ccco2)n1)Nc1sc2c(c1C(=O)Nc1ccccc1)CCCC2	-13.5%	x	5.7%	u
COc1cccc(CNCc2ccco2)c1O	0.0%	11.7µM*	-6.5%	29.7%
CN1CCN(c2ccccc2NC(=O)c2sc3ccccc3c2Cl)CC1	u	82.3%	-9.3%	12.6µM*
Fc1ccc(CNc2ncnc3cc(Cl)ccc23)cc1	u	u	6.2%	10µM*
Cc1cc2c(cc1S(=O)(=O)Nc1cccc(C)c1C)n(C)c(=O)c(=O)n2C	-1.3%	2.8%	17.0%	-3.2%
CCn1c2ccccc2c2cc(NC(=O)C(C)C)ccc21	u	u	0.4%	u
O=S(=O)(c1cccc(F)c1)N1CCN(C(=S)NCC2CCCO2)CC1 (stereo not given)	u	u	1.6%	2.5%
COc1cc2c(cc1OC)C(c1cccc([N+](=O)[O-])c1)N(C(=O)CCC(=O)O)CC2 (stereo not given)	-10.8%	1.5%	1.2%	14.6%
Cc1ccccc1NC(=S)Nc1cccc2cnccc12	5.22µM*	9.28µM*	8.4%	-11.0%
NC(=O)c1ccc(NCCc2cccs2)cc1	x	x	17.6%	x
COc1cccc(N2CCN(CC(=O)Nc3ccc(S(=O)(=O)N4CCCCCC4)cc3)CC2)c1	11.7µM*	u	-4.0%[11.6 µM]	u
CN(C)c1ccc(NC(=O)CCN2C(=O)c3cccc([N+](=O)[O-])c3C2=O)cc1	49.9%	11.7µM*	4.4%	15.2%
COc1ccc(-c2ccnc3nc(N4CCN(c5ccccc5)CC4)nn23)cc1	u	9.28µM*	-2.3%	u
CCOc1ccc(Cn2c(C)nc([N+](=O)[O-])c2SCC(O)CCl)cc1[N+](=O)[O-] (stereo not given)	10.4µM*	x	1.5%	5.5%
CCC1Oc2ccc(C)cc2N(CC(=O)N2CCOCC2)C1=O (stereo not given)	1.6%	u	-5.1%	15.1%
CCCn1c(-c2cccc([N+](=O)[O-])c2)nc2c1c(=O)[nH]c(=O)n2Cc1ccccc1	u	5.22µM*	-12.3%	u
CC(C)CC1Nc2ncnc(N3CCN(c4ccccc4)CC3)c2N(Cc2ccccc2)C1=O (stereo not given)	10.4µM*	11.7µM*	1.3%	u
CCOC(=O)C1CCCN(C(=O)C2(c3ccc(Cl)cc3)CCCC2)CC1 (stereo not given)	x	x	14.6%	x
CCOc1ccc(CCNC(=O)CCn2ccc3cc(S(=O)(=O)N4CCCC4)ccc32)cc1	u	u	-5.8%	12.6µM*
CCc1nn(CCCC(=O)N2CCN(c3cccc(C)c3C)CC2)c(=O)c2cc3occc3n12	0.6%	u	-20.4%	14.1µM*
CC(C)CNc1nc2c(c(=O)n(C)c(=O)n2C)n1Cc1cccc(Br)c1	11.7µM*	18.6%	-0.1%	7.9%
CCOCCCNC(=O)CCn1ccc2cc(S(=O)(=O)N3CCCC3)ccc21	u	10.4µM*	15.3%	11.4%
CC(OC(=O)c1cc(=O)[nH]c2ccccc12)C(=O)NCc1ccccc1 (stereo not given)	17.2%	41.0%	-7.8%	-1.1%
